Bcl-xL primary = Bcl-xL (human) inhibition; Q07817; GST-Bcl-xL / FITC-Bim BH3 peptide fluorescence polarization; inhibition, % at 10.9 µM; 320,000 tested, 0.7% active;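 active = inhibition above the mean of all tested compounds plus 3 SD, cutoff set per campaign, cut at about 30% in these data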;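 also: inhibitors lower millipolarization by displacing the labeled peptide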
Mcl1-Bid inh = disrupts binding of human Mcl-1 to Bid peptide. Q07820. TR-FRET Mcl-1/Bid-Dy647 peptide binding, 1536-well. inhibition, % at 21.7 µM. 220,000 tested, 0.97% active;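 active = compounds that cut the binding signal by more than half at the single screening dose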;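 also: His-tagged Mcl-1 with europium anti-His antibody binding Bid BH3 peptide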
MCL1-BIM inh = MCL1-BIM-BH3 interaction inhibition (human); GST-MCL1 / FITC-Bim-BH3 fluorescence polarization; inhibition, % at 10.9 µM; Q07820; 320,000 tested, 0.68% active; AID 2057;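 active = inhibition above the mean inhibition of all tested compounds plus 3 SD, set per campaign, cut at about 40% in these data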;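 also: higher means more loss of mP so more displacement of Bim peptide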
Mcl-1 Bim block = disrupts Bim peptide binding to human Mcl-1 | Q07820 | Bead-based flow cytometry, Bim peptide-Mcl-1 binding | inhibition, % at 10 µM | 190,000 tested, 0.1% active | AID 1009; in the data active = inhibition above about 40%
Mcl1 Noxa PPI = disrupts binding of human Mcl-1 to Noxa peptide. TR-FRET Mcl-1/Noxa peptide binding, 2 h. inhibition, % at 21.7 µM. 220,000 tested, 1.5% active. AID 1022;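 active = compounds that cut the protein-peptide binding signal by more than 50% relative to plate controls in a single-dose test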;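 also: His-tagged Mcl-1 with rhodamine Noxa BH3 peptide and terbium anti-His antibody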
GLD-1 RNA inh = GLD-1-TGE RNA interaction inhibition (C. elegans). Q17339. purified GLD-1 + fluorescein TGE RNA, fluorescence polarization. inhibition, % at 5.96 µM. 320,000 tested, 0.44% active. AID 2280;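 active = percent inhibition above a per-plate cutoff, the plate mean of test compounds plus 3 SD, cut at about 30% in these data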
Target sequence (Q17339 whole entry, looked up): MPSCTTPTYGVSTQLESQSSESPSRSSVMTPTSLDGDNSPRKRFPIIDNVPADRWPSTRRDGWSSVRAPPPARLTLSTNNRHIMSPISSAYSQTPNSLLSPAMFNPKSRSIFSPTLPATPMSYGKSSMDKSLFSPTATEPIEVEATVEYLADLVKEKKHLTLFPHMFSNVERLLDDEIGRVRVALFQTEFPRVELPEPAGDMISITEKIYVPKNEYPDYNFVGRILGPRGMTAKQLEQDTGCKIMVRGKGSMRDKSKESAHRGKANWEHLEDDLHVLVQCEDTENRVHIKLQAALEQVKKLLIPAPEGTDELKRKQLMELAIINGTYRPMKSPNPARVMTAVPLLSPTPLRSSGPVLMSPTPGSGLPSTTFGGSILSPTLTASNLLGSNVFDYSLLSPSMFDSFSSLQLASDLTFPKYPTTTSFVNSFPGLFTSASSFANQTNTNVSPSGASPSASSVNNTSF
Numbers stand for hits; . = inactive; / = not tested or not shown. In the library only some 2.3% were active in any assay of this set; here they are far more common.

SMILES | Bcl-xL primary | Mcl1-Bid inh | MCL1-BIM inh | Mcl-1 Bim block | Mcl1 Noxa PPI | GLD-1 RNA inh
CC(=O)c1sc(NC(=O)C2CCN(C(=O)c3ccc(F)cc3)CC2)nc1-c1ccccc1 | . | / | . | / | / | .
O=C(COC(=O)C1CC1)Nc1ncc(Cl)cc1Cl | . | / | . | / | / | .
C=CC[C@H](CC(=O)OC(C)(C)C)C(=O)OC[C@@H]1CCCN1C(=O)[C@@H](CC=C)CC(=O)NCCO | / | / | / | / | / | .
Cc1cc(CC(=O)O)c2oc(-c3ccoc3)cc(=O)c2c1 | 38 | / | 47 | / | / | .
COc1ccc(CCNS(=O)(=O)c2ccc3c(c2)CCN3C(=O)CCC(=O)O)cc1OC | . | . | . | . | . | .
Cc1ccc2nc(NC(=O)c3ccc(-c4nc5ccccc5s4)s3)sc2c1 | . | 79 | . | . | 52 | .
CCN1CCCc2cc(CN(CCN3CCOCC3)C(=S)Nc3ccc(OC)cc3)ccc21 | . | . | . | . | . | .
CCOC(=O)c1c(-c2ccco2)csc1NC(=O)CSc1nnc(N)s1 | . | 80 | . | . | . | .
Cc1cc(C)n(CC(=O)NCc2cc(-c3nn(C)c(=O)c4ccccc34)ccc2C)n1 | . | . | . | . | . | .
N=C1/C(=C\c2ccc(-c3cccc(Cl)c3)o2)C(=O)N=C2SC=C(c3ccccc3)N12 | . | . | . | . | 51.4 | .
CCCCN(C)S(=O)(=O)c1ccc(C(=O)N=c2sc3cc(NC(C)=O)ccc3n2C)cc1 | . | 70 | . | . | . | .
N#CC(C(=O)Nc1ccc(Cl)cc1)=C1Nc2ccccc2N1 | . | . | . | . | 50.6 | .
CC(=O)Nc1ccc(/C=C2/Sc3ccccc3C2=O)cc1 | . | . | . | . | 72.1 | .
C#Cc1ccc([C@H]2C=C(C(=O)O)O[C@@H](OCc3ccc(CO)cc3)C2)cc1 | . | 50.6 | . | . | . | .
COc1ccccc1C1NC=C([N+](=O)[O-])C=C1[N+](=O)[O-] (stereo not drawn) | . | . | . | . | 77 | .
CCN(C(=O)CN1CCN(C)CC1)c1cccc2ccccc12 | . | 56.5 | . | . | . | .
Cn1cnnc1SCC(=O)NC1CCCN(Cc2ccccc2F)C1 (stereo not drawn) | . | / | . | / | / | .
CC(C)[C@H](NC(=O)N1c2ccccc2NC(=O)[C@@H]1C(C)C)C(=O)N1CCC[C@H]1C(=O)O | . | / | . | / | / | .
Cc1ccc(-n2[nH]c(C)c(C=Nc3ccc(S(=O)(=O)N4CCOCC4)cc3)c2=O)c(C)c1 | . | . | . | . | . | .
Cc1sc2nc3ccc(NCc4ccco4)nn3c(=O)c2c1C | 34 | . | . | . | . | .
O=C(/C=C/c1cccnc1)c1ccc(O)cc1 | . | . | . | / | 85 | .
Cn1cc(/C=N/NC(=O)c2cccc([N+](=O)[O-])c2)c2ccccc21 | . | . | . | . | . | .
CC(/C=C/c1ccco1)=N\NC(=O)c1cc(C)[nH]n1 | . | . | . | . | 78 | .
Cc1nn(CC(=O)Nc2ccc(N3CCOCC3)cc2)c(C)c1[N+](=O)[O-] | / | / | / | / | / | .
CCOC(=O)c1cc(C(=O)OCC)c(=O)[nH]c1SCc1ccccc1 | . | / | . | / | / | .
SMILES | Bcl-xL primary | Mcl1-Bid inh | MCL1-BIM inh | Mcl-1 Bim block | Mcl1 Noxa PPI | GLD-1 RNA inh
O=C1CC(c2ccccc2)c2ccccc21 (stereo not drawn) | . | . | . | . | . | .
O=C(COC(=O)c1cnccn1)Nc1ccc2c(c1)OCO2 | . | . | . | . | 62 | .
Cc1ccc(Cn2c(=N)n(CC(O)COc3ccccc3)c3ccccc32)cc1 (stereo not drawn) | . | . | . | . | . | .
Clc1ccc(SCc2cn3ccccc3n2)cc1 | . | . | . | . | . | .
O=C(COC(=O)C1CC(=O)N(Cc2ccccc2)C1)c1ccc(Br)cc1 (stereo not drawn) | . | . | . | . | . | .
CCOC(=O)c1ccc(NC(=O)Cn2ncc(Cl)c(Cl)c2=O)cc1 | . | . | . | . | 80.7 | .
COc1ccccc1NC(=O)c1cn(C)c(=O)c2cc(OC)c(OC)cc12 | . | 84.2 | . | . | . | .
CN(C(=O)COC(=O)C1COc2ccccc2O1)C1(C#N)CCCCC1 (stereo not drawn) | . | / | . | / | / | .
Cc1ccc(NC(=O)c2cc(S(=O)(=O)NCCC3=CCCCC3)ccc2F)cc1F | . | . | . | 68 | . | .
CC(=O)Nc1ccc2nc(NC(=O)COc3ccc([N+](=O)[O-])cc3)sc2c1 | . | . | . | . | 56 | .
COc1cc2[nH]c(=S)nc(NC3CCCCCC3)c2cc1OC | . | . | . | . | . | .
CC(NC(=O)COC(=O)CCN1C(=O)C2CC=CCC2C1=O)c1ccc(Br)cc1 (stereo not drawn) | . | / | . | / | / | .
O=C(Nc1ccc(F)cc1)Nc1ccc(Oc2ncnc3cc(Cl)ccc23)nc1 | . | 91.9 | . | / | . | .
COc1cccc2cc(C(=O)NNC(=O)c3ccc(Br)cc3)c(=O)oc12 | . | . | . | . | 64 | .
COc1ccccc1/C=C/C=N/NC(=O)c1ccccn1 | . | . | . | . | . | .
C=C(C)C(=O)N1CC2(CC(c3cccc(NC(=O)/C=C\C=C/C)c3)=NO2)C[C@H]1C(N)=O (stereo partly drawn) | . | . | . | / | . | .
CN(C)CCN(Cc1ccc(Cl)cc1)c1ccccn1 | . | . | . | . | 61 | .
Cc1ccc(OCCN2CCN(CC(O)Cn3c4ccccc4c4ccccc43)CC2)cc1 (stereo not drawn) | . | 65.7 | . | . | . | .
COc1ccccc1C(=O)N1CCC(N2CCN(c3ccccc3)CC2)CC1 | . | 55.5 | . | / | . | .
CCn1cc(C(=O)NCC(OC)OC)c(=O)c2cc(S(=O)(=O)N3CCC(C)CC3)ccc21 | . | / | . | / | / | .
CC1=CC(C)(C)Nc2ccc(OC(=O)CN3C(=O)c4ccccc4C3=O)cc21 | . | . | . | . | . | .
COc1cc(OC)cc(-c2c(-c3cccs3)c3cc(-c4ccc(CN5CCOCC5)cc4)ccc3n2C)c1 | / | / | / | / | / | .
CCN(CC(=O)Nc1c(C(=O)OC)[nH]c2ccc(Cl)cc12)c1ccc2c(c1)OCO2 | 49 | 59 | 49 | . | . | .
N#C/C(=C\c1ccc(O)c(O)c1)C(=O)Nc1ccccc1 | . | / | . | / | / | .
CC1(C)CC(=O)C(C(c2cccnc2)C2C(=O)CC(C)(C)CC2=O)C(=O)C1 | . | 69 | . | . | . | .
Cc1ccc(/C=N/NC(=O)c2cc3c(ccc4ccccc43)o2)cc1[N+](=O)[O-] | . | 76 | . | . | . | .
O=C(Nc1ccc(F)c(Cl)c1)c1ccc2c(=O)n3c(nc2c1)CCCCC3 | . | . | . | 61 | . | .
Cc1noc(C)c1S(=O)(=O)NC1CCN(Cc2ccccc2)CC1 | 35 | . | . | . | . | .
CCc1ccc2c(CN(CC)Cc3nc4ccccc4c(=O)[nH]3)cc(=O)oc2c1 | . | 90 | . | . | . | .
